Assay results as given in PubChem BioAssay (Tox21).
Where “and” joins values, the source holds several entries; their conditions need not be identical. Equal entries are not always repeated. Inconclusive results are not listed. Calls of active or inactive are those of the source. Unless noted, calls follow the shape of the dose curve; as a rule, active = well fitted curve in the direction sought with a large enough effect in the repeat runs; inconclusive = weak or mixed curves; inactive = no such curve, though single readings can be large; an effect the other way counts as inactive or inconclusive.

How the values were obtained:
[1] = qHTS assay to identify small molecule antagonists of the estrogen related receptor (ERR) signaling pathway from Tox21 library - cell viability counter screen (AID 1224834); also: nearly all actives have a fitted effect of over 30% in size; also: potency is read from the fitted curve at half-maximal effect
Outline: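 Compounds in DMSO were pinned onto ERR cells that had been incubated for 6 h, and the plates were held at 37 C for 17.5 h. CellTiter-Fluor reagent was then added and fluorescence was measured after 30 min.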

[2] = target: Luciferin 4-monooxygenase (Photinus pyralis) (UniProt P08659); test: qHTS assay to identify small molecule inhibitors of firefly luciferase (AID 1224835); also: nearly all actives have a fitted effect of over 25% in size; also: potency is read from the fitted curve at half-maximal effect
Chain of Luciferin 4-monooxygenase (Photinus pyralis) (P08659 whole entry, looked up): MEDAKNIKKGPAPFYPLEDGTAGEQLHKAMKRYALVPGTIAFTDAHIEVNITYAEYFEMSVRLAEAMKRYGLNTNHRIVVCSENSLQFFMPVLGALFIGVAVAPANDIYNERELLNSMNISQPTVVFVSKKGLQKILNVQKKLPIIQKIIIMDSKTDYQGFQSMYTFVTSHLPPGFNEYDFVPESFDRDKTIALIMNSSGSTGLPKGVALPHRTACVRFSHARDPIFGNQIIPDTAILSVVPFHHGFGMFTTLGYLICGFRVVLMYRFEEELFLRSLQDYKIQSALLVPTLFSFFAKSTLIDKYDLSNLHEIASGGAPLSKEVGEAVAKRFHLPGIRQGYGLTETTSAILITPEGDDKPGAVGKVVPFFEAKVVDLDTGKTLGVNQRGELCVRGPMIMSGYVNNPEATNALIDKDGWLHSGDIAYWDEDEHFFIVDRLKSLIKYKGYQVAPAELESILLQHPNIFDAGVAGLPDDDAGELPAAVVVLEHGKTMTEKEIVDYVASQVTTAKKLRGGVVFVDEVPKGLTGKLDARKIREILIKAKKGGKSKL
Outline: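 Quantitative HTS format; KM concentrations of both substrates. Purified P. pyralis FLuc activity quantified from luminescence images.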

[3] = qHTS assay to identify small molecule antagonists of the constitutive androstane receptor (CAR) signaling pathway - cell viability counter screen (AID 1224837); also: nearly all actives have a fitted effect of over 45% in size; also: potency is read from the fitted curve at half-maximal effect
Outline: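 Cells are seeded, rested 4 hr at 37 C/5% CO2, dosed with compound (15-point series) and 50 nM CITCO, incubated a further 23 hr, and then CellTiter-Fluor reagent is added before fluorescence is read. The line is HepG2 with stable hCAR and CYP2B6-2.2kb.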

[4] = target: Nuclear receptor subfamily 1 group I member 3 (Homo sapiens) (UniProt Q14994); test: qHTS assay to identify small molecule agonists of the constitutive androstane receptor (CAR) signaling pathway (AID 1224839); also: nearly all actives have a fitted effect of over 15% in size; also: potency is read from the fitted curve at half-maximal effect;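 as to activation: HepG2 cells stably carrying human CAR and a CYP2B6 luciferase reporter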
Chain of Nuclear receptor subfamily 1 group I member 3 (Homo sapiens) (Q14994 whole entry, looked up): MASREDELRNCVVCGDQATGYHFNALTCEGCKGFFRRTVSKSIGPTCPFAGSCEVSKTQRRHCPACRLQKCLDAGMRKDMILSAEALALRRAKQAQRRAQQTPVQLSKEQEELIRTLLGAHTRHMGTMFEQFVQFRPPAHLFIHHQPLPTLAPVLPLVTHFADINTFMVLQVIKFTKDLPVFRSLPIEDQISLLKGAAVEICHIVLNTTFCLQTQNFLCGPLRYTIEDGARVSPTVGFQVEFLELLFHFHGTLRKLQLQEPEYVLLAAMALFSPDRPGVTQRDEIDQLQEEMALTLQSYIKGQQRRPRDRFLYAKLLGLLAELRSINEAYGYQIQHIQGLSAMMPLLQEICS
Outline: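 In this screen, CAR-driven CYP2B6 promoter activity is measured by luminescence in HepG2-CYP2B6-hCAR cells after 24 h with test compounds and 0.75 uM PK11195 (final concentration).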

[5] = qHTS assay to identify small molecule antagonists of the estrogen related receptor signaling pathway with the pleiotropic PPARgamma coactivator (PGC) from Tox21 10K library - cell viability counter screen (AID 1224840; active = well fitted cell-killing curve with a large enough effect in the repeat runs, not every such curve was filed as active; also: nearly all actives have a fitted effect of over 40% in size; also: potency is read from the fitted curve at half-maximal effect)
Outline: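 Cell viability is measured by CellTiter-Fluor fluorescence in PGC/ERR cells that receive compounds after a 6-hour attachment period and are then incubated 17.5 hours at 37 C.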

[6] = qHTS assay to identify small molecule antagonists of the estrogen related receptor signaling pathway with the pleiotropic PPARgamma coactivator (PGC) from Tox21 10K library (AID 1224841; call rule not given here; also: actives are mostly falling curves and most rising ones were filed inactive; nearly all actives have a fitted effect of over 50% in size; also: potency is read from the fitted curve at half-maximal effect)
Outline: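 Cells stably carrying the PGC/ERR reporter, seeded at 2,000 per well, received pin-transferred compounds 6 h post-plating. Exposure lasted 18 h at 37 C. Signal: One-Glo luminescence.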

[7] = qHTS assay to identify small molecule agonists of the estrogen related receptor signaling pathway with the pleiotropic PPARgamma coactivator (PGC) from Tox21 10K library (AID 1224842); also: nearly all actives have a fitted effect of over 15% in size
Outline: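 PGC/ERR reporter cells (NTP line) were seeded 2,000 per well, rested 6 h at 37 C/5% CO2, then pin-dosed with compounds in DMSO for 18 h at 37 C; luciferase read by One-Glo luminescence after 30 min at room temperature.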

[8] = target: Thyrotropin receptor (Homo sapiens) (UniProt P16473); test: qHTS assay to identify small molecule agonists of the thyroid stimulating hormone receptor (TSHR) signaling pathway (AID 1224843; calls by dose curve; also: nearly all actives have a fitted effect of over 45% in size; also: potency is read from the fitted curve at half-maximal effect)
Chain of Thyrotropin receptor (Homo sapiens) (P16473 whole entry, looked up): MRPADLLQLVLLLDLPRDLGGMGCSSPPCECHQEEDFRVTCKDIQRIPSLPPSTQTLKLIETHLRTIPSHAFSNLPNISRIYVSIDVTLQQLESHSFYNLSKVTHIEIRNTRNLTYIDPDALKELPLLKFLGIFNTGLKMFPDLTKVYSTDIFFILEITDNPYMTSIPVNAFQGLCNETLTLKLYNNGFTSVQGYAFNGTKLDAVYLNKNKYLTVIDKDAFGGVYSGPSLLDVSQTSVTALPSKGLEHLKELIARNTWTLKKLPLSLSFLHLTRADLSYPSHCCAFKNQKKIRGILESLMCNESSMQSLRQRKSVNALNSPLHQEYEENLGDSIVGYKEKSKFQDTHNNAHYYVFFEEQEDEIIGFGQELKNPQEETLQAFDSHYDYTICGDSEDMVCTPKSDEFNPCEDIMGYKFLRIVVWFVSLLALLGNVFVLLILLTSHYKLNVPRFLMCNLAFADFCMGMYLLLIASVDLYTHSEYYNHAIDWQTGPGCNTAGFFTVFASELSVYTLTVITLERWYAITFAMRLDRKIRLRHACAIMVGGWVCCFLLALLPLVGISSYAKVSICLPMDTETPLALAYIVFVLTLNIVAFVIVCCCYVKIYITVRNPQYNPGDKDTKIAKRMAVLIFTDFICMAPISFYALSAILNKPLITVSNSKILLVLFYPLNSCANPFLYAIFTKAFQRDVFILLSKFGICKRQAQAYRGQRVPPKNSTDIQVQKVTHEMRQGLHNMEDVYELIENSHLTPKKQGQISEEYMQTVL
Outline: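 Compounds are titrated over 15 concentrations, in triplicate, onto TSHR-HEK293 cells seeded at 800/well. Plates sit 30 min at room temperature before cAMP-d2 and anti-cAMP cryptate are added; signal is read after a further hour.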

[9] = qHTS assay to identify small molecule agonists of the hypoxia (HIF-1) signaling pathway - cell viability counter screen (AID 1224844; calls by dose curve; also: nearly all actives have a fitted effect of over 50% in size; also: potency is read from the fitted curve at half-maximal effect)
Outline: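 Viability counter screen: HRE-bla ME-180 cells plated 5 hrs before compound addition, treated 17 hrs at 37C and 5% CO2, then CellTiter-Glo added after the FRET reporter read; luminescence after 30 min.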

[10] = qHTS assay to identify small molecule agonists of H2AX (AID 1224845; active = well fitted activation curve with a large enough effect in the signal ratio in the repeat runs, not every such curve was filed as active; the % refers to the signal ratio; also: potency is read from the fitted curve at half-maximal effect)
Outline: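 Wild-type CHO-K1 cells plated overnight, then exposed 3 hr at 37C to compounds at 15 concentrations (0.76% DMSO). Lysed, then HTRF anti-pH2AX(S139)-cryptate/anti-H2AX-d2 detection after 24 hr at room temperature; emissions 665 and 620 nm.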

[11] = qHTS assay to identify small molecule agonists of H2AX - cell viability counter screen (AID 1224847; calls by dose curve; also: nearly all actives have a fitted effect of over 30% in size; also: potency is read from the fitted curve at half-maximal effect)
Outline: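 Read-out: CellTiter-Glo luminescence, 30 min RT. Cells: wild-type CHO-K1, 1000/well, 10% FBS, plated overnight at 37C. Treatment: 15 concentrations, 3 hr, 37C, 0.76% DMSO.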

[12] = qHTS assay to identify small molecule antagonists of the estrogen related receptor (ERR) signaling pathway from Tox21 library (AID 1224848); also: nearly all actives have a fitted effect of over 50% in size; also: potency is read from the fitted curve at half-maximal effect
Outline: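 First, 2,000 ERR cells per well were plated and held 6 h at 37 C/5% CO2. Next, compounds in DMSO were pinned in and left 18 h at 37 C. Finally, ONE-Glo was added and luminescence read after 30 min at room temperature.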

[13] = qHTS assay to identify small molecule agonists of the estrogen related receptor (ERR) signaling pathway from Tox21 library (AID 1224849; calls by dose curve; also: nearly all actives have a fitted effect of over 15% in size); settings: ERR reporter cell line, ONE-Glo luciferase, 18 h
Outline: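 Quantitative HTS in agonist format: NTP ERR cell line, compounds transferred in DMSO after 6 h plating, 18 h incubation at 37 C, ONE-Glo luminescence endpoint.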

[14] = qHTS RealTime-Glo MT Cell Viability Assay in HEK293 cells - 32 hour (AID 1224868); also: nearly all actives have a fitted effect of over 50% in size; also: potency is read from the fitted curve at half-maximal effect
Outline: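 Assay medium contained NanoLuc luciferase plus cell-permeant prosubstrate, added with HEK293 cells at 600 cells/well. After 5 h at 37 C/5% CO2 compounds were added; plates stayed at 37 C for 40 h with serial luminescence reads.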

[15] = A CellTox Green Cytotoxicity Assay to monitor cytotoxicity in HEK293 cells - 0 hour (AID 1224869); also: nearly all actives have a fitted effect of over 50% in size
Outline: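 Dead-cell fluorescence measured kinetically: asymmetric cyanine dye, HEK293, 600 cells/well, 5 h settle, 23 nL cpd/DMSO, 37 C, reads 0–40 h every 8 h.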

[16] = target: Nuclear receptor subfamily 1 group I member 3 (Homo sapiens) (UniProt Q14994); test: qHTS assay to identify small molecule antagonists of the constitutive androstane receptor (CAR) signaling pathway (AID 1224838);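 also: HepG2 cells stably expressing hCAR with CYP2B6 luciferase reporter stimulated by CITCO; nearly all actives have a fitted effect of over 40% in size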; also: potency is read from the fitted curve at half-maximal effect
Outline: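 Luminescence from a CYP2B6-2.2kb promoter reporter in hCAR-expressing HepG2 cells reflects CAR signaling. Cells received compounds at 15 concentrations and 50 nM CITCO (final), then incubated 24 h at 37 C/5% CO2.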

[17] = qHTS RealTime-Glo MT Cell Viability Assay in HepG2 cells - 40 hour (AID 1224870); also: nearly all actives have a fitted effect of over 50% in size; also: potency is read from the fitted curve at half-maximal effect
Outline: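 HepG2 cells mixed with RealTime-Glo MT reagents (NanoLuc plus cell-permeant prosubstrate) were seeded at 600 cells/well, incubated 5 h at 37 C/5% CO2, then pinned with compounds in DMSO; nonlytic luminescence tracked viability during 40 h treatment.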

[18] = qHTS RealTime-Glo MT Cell Viability Assay in HepG2 cells - 24 hour (AID 1224867); also: nearly all actives have a fitted effect of over 50% in size; also: potency is read from the fitted curve at half-maximal effect
Outline: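 qHTS, HepG2, 600 cells/well, RealTime-Glo (NanoLuc + prosubstrate) added with cells; 5 h preincubation; DMSO compound addition; 37 C; luminescence at 0/8/16/24/32/40 h.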

[19] = qHTS assay to identify small molecule agonists of the constitutive androstane receptor (CAR) signaling pathway - cell viability counter screen (AID 1224836); also: nearly all actives have a fitted effect of over 45% in size
Outline: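 Compound titrations (15 concentrations) went onto HepG2-CYP2B6-hCAR cells 4 h after seeding, alongside PK11195 at a final 0.75 uM; a 23 h, 37 C/5% CO2 incubation preceded CellTiter-Fluor viability measurement.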

[20] = qHTS assay to identify small molecule agonists of the hypoxia (HIF-1) signaling pathway (AID 1224846; active = well fitted activation curve with a large enough effect in the signal ratio in the repeat runs, not every such curve was filed as active; the % refers to the signal ratio)
Outline: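 Agonist mode reporter screen. ME-180 cells stably expressing bla under HRE control received test compounds in DMSO for 17 hrs (37C, 5% CO2), and beta-lactamase activity was then detected with the CCF4-AM FRET substrate.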

[21] = at 92.4 µM (top of the series) unless noted
% is scaled to controls: 0 for no effect and ±100 for the full control effect.

CCCN(CCC)c1c([N+](=O)[O-])cc(C(F)(F)F)c(N)c1[N+](=O)[O-]
active: Potency [1] 48.4 µM | Potency [3] 68.4 µM | Potency [4] 13.6 µM | Potency [5] 43.1 µM | Potency [6] 38.5 µM | Potency [8] 6.09 µM | Potency [9] 13.8 µM | Potency [10] 35.6 µM | Potency [11] 50.4 µM | Potency [12] 30.5 µM | Potency [14] 19.4 µM
inactive: Potency [2] | Potency [7] | activity change, positive = activation [13, 21] -75.7% | Potency [15]

O=C1c2c(O)ccc(Nc3ccc(CCO)cc3)c2C(=O)c2c([N+](=O)[O-])ccc(O)c21
inactive: Potency [16] | Potency [14] | Potency [15] | Potency [17]
active: Potency [1] 38.6 µM | Potency [2] 17.8 µM | Potency [4] 27.3 µM

Nc1ccccc1O
inactive: Potency [2] | Potency [16] | Potency [7] | Potency [8] | Potency [11] | activity change, positive = activation [13, 21] -27.3% | Potency [18] | Potency [17]
active: Potency [1] 60.3 µM | Potency [4] 24 µM

CC(C)OC(=O)c1cc2c(OCC(O)CNC(C)(C)C)cccc2[nH]1 (stereo not given)
inactive: Potency [1] | Potency [2] | Potency [19] | Potency [3] | Potency [5] | Potency [9] | Potency [10] | Potency [20] | Potency [11] | Potency [18] | Potency [15] | Potency [17]
active: Potency [14] 9.52 µM

Cc1[nH]cnc1C[C@H]1CCc2c(C)c3ccccc3n2C1=O
active: Potency [1] 47.4 µM | Potency [16] 59.6 µM | Potency [6] 23.7 µM | Potency [12] 26.6 µM | Potency [14] 23.9 µM | Potency [17] 42.6 µM
inactive: Potency [2] | Potency [4] | Potency [7] | Potency [8] | Potency [9] | Potency [10] | activity change, positive = activation [13, 21] -63.7% | Potency [15]

CCN(CCC#N)c1ccc(N=Nc2c(Cl)cc([N+](=O)[O-])cc2Cl)cc1
inactive: Potency [16] | Potency [4] | Potency [6] | Potency [7] | Potency [9] | Potency [10] | Potency [20] | activity change, positive = activation [13, 21] -27% | Potency [14]
active: Potency [1] 15.4 µM | Potency [2] 63.3 µM | Potency [11] 56.6 µM

O=C(NOCC1CC1)c1ccc(F)c(F)c1Nc1ccc(I)cc1Cl
active: Potency [1] 18.8 µM | Potency [6] 11.9 µM | Potency [12] 11.9 µM | Potency [17] 0.535 µM
inactive: Potency [2] | Potency [19] | Potency [3] | Potency [7] | Potency [10] | activity change, positive = activation [13, 21] -59% [at 42.5 µM] | Potency [15]

CN1CCN(CCC(=O)N2c3ccccc3Sc3ccc(C(F)(F)F)cc32)CC1
inactive: Potency [2] | Potency [3] | Potency [7] | Potency [8] | Potency [20] | activity change, positive = activation [13, 21] -67.1% [at 42.5 µM] | Potency [15]
active: Potency [1] 29.8 µM | Potency [5] 29.8 µM | Potency [18] 23.9 µM

ON=C1CCCC1
active: Potency [1] 25.2 µM | Potency [6] 63.3 µM | Potency [10] 104 µM | Potency [12] 39.9 µM | Potency [14] 25.4 µM
inactive: Potency [2] | Potency [16] | Potency [7] | Potency [8] | Potency [20] | activity change, positive = activation [13, 21] -71.1% | Potency [15] | Potency [17]

CC(C)(C)CC(C)(C)c1ccc(OCCOCC[N+](C)(C)Cc2ccccc2)cc1
inactive: Potency [2] | Potency [19] | Potency [7] | Potency [10] | activity change, positive = activation ([13]; at 42.5 µM (top of the series)) -58.4% | activity change, positive = activation ([13]; at 92.4 µM (top of the series)) -70.8% | Potency [15]
active: Potency [1] 48.5 µM and 13.3 µM | Potency [5] 48.5 µM | Potency [6] 27.3 µM and 6.68 µM | Potency [8] 13.7 µM and 11.9 µM | Potency [9] 19.5 µM and 9.52 µM | Potency [11] 101 µM and 49.2 µM | Potency [12] 6.85 µM and 5.96 µM | Potency [18] 48.9 µM and 9.52 µM | Potency [14] 12.3 µM and 9.52 µM | Potency [17] 24.5 µM and 9.52 µM

CCOC(=O)O[C@]1(C(=O)OCCl)CC[C@H]2[C@@H]3CCC4=CC(=O)C=C[C@]4(C)[C@H]3[C@@H](O)C[C@@]21C
inactive: Potency [1] | Potency [2] | Potency [19] | Potency [3] | Potency [5] | Potency [8] | Potency [10] | Potency [11] | Potency [15] | Potency [17]

Cc1ccc(O)c2ncccc12
active: Potency [1] 16.8 µM | Potency [3] 11.9 µM | Potency [16] 13.3 µM | Potency [5] 23.7 µM | Potency [12] 18.8 µM
inactive: Potency [2] | Potency [4] | Potency [7] | Potency [8] | Potency [9] | activity change, positive = activation [13, 21] -58.3% [at 42.5 µM] | Potency [18] | Potency [14] | Potency [17]

O=C(O)c1ccc(Cl)c(Cl)c1
inactive: Potency [1] | Potency [19] | Potency [3] | Potency [16] | Potency [4] | Potency [5] | Potency [6] | Potency [7] | Potency [8] | Potency [9] | Potency [10] | Potency [20] | Potency [11] | Potency [12] | activity change, positive = activation [13, 21] -1.94% | Potency [18] | Potency [14] | Potency [15] | Potency [17]

CCCCCCCCCCCCc1ccc(O)cc1
active: Potency [1] 54.5 µM | Potency [5] 48.6 µM | Potency [6] 54.5 µM | Potency [8] 27.3 µM | Potency [9] 24.5 µM | Potency [10] 56.6 µM | Potency [11] 45 µM | Potency [12] 54.5 µM | Potency [18] 49 µM | Potency [14] 43.6 µM | Potency [17] 54.9 µM
inactive: Potency [2] | Potency [7] | activity change, positive = activation [13, 21] -63.6% | Potency [15]
